Inconclusive results are not listed. Activity calls are given as the source filed them. Calls come from the whole dose curve; as a rule, active = well fitted curve in the direction sought with a large enough effect; inconclusive = small, poorly fitted or top-dose-only effect, or another doubt; inactive = no such curve, though single readings can be large; an effect the other way counts as inactive or inconclusive.
Experiments:
[1] = biological target: Alpha-galactosidase A (Homo sapiens) (UniProt P06280); assay: Counterscreen for Glucocerebrosidase Inhibitors: qHTS Assay for Human alpha-Galactosidase at pH 4.5 (AID 992)
Outline: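 Steps: enzyme (2 nM final), then compound across 0.7 nM to 77 uM, then 80 uM fluorogenic galactopyranoside substrate; incubate 20 min at room temperature; quench at pH 10; measure fluorescence at 365/440 nm.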

[2] = biological target: alpha-glucosidase (Oryza sativa, rice) (UniProt Q653V4); assay: Counterscreen for Glucocerebrosidase Inhibitors: qHTS Assay for Rice alpha-Glucosidase at pH 5.0 (AID 997)
Outline: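 Endpoint fluorogenic assay at pH 5.0: compounds (0.7 nM to 77 uM) titrated against 4 nM rice enzyme and 400 uM 4-MU-alpha-glucoside for 20 min at room temperature; NaOH/glycine stop, read ex 365/em 440 nm, Hill-fitted AC50.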

[3] = Cell Viability - LYMP2-025 (AID 976); note: series mostly up to about 92 µM
Outline: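 Cytotoxicity read as loss of intracellular ATP (luciferase luminescence) after 24 h compound treatment at 37 C. Uses LYMP2-025 lymphoblastoid cells in 1536-well format; Hill-equation modelling gives AC50; tetraoctylammonium bromide as positive control.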

[4] = Cell Viability - LYMP2-002 (AID 977); note: series mostly up to about 92 µM
Outline: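 Human lymphoblastoid cells (2500/well) in complete medium were preincubated 5 hr at 37 C, then exposed to compounds for 24 hr at 37 C. Intracellular ATP was read by CellTiter-Glo luminescence; AC50 came from Hill-equation concentration-response fits.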

[5] = Cell Viability - LYMP2-010 (AID 981); note: nearly all actives have a fitted effect of over 55% in size; note: potency is the fitted concentration of half-maximal effect
Outline: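 CellTiter-Glo ATP luminescence measured cytotoxicity after 24 h compound exposure at 37 C. LYMP2-010 cells were seeded at 2500/well, with tetraoctylammonium bromide as control; concentration-response curves gave AC50 values by the Hill equation.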

[6] = Cell Viability - LYMP2-014 (AID 983); note: series mostly up to about 92 µM; nearly all actives have a fitted effect of over 50% in size
Outline: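 Intracellular ATP loss, read by luciferase luminescence, measures acute cytotoxicity after 24 h compound exposure of lymphoblastoid LYMP2-014 cells (2500/well, 37 C). Concentration-response data fitted to the Hill equation for AC50.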

[7] = Cell Viability - LYMP1-002 - Assay at 24 hr (AID 993)
Outline: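 qHTS cytotoxicity at 24 h: CellTiter-Glo ATP luminescence in lymphoblastoid line LYMP1-002 incubated with compound at 37 °C. Concentration-response modeled with the Hill equation for AC50; tetraoctylammonium bromide served as positive control.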

[8] = Cell Viability - LYMP2-021 (AID 974); note: nearly all actives have a fitted effect of over 55% in size
Outline: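 AC50 values come from Hill-equation fits to CellTiter-Glo luminescence (ATP content), read after 24 hour compound exposure at 37 C of 2500 LYMP2-021 lymphoblastoid cells/well; tetraoctylammonium bromide as positive control.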

[9] = Cell Viability - LYMP2-023 (AID 975);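 note: cellular ATP measured by luciferase luminescence as viability proxy; series mostly up to about 92 µM; nearly all actives have a fitted effect of over 55% in size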
Outline: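 Intracellular ATP, read by CellTiter-Glo luminescence, reports viability after 24 hr compound exposure at 37 C. 2500 lymphoblastoid cells/well (LYMP2-023) seeded 5 hr beforehand; Hill fits give AC50; positive control tetraoctylammonium bromide.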

[10] = Cell Viability - LYMP2-006 (AID 978); note: series mostly up to about 92 µM; nearly all actives have a fitted effect of over 60% in size
Outline: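 Cells are seeded at 2500 per well and rested 5 hr at 37 C. Compounds are added across a concentration series for 24 hr at 37 C, after which ATP is quantified by luciferase luminescence.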

[11] = Cell Viability - LYMP2-007 (AID 979);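 note: cells exposed to compound for 24 h before reading; nearly all actives have a fitted effect of over 60% in size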
Outline: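 AC50 values come from Hill-equation fits of luminescent intracellular ATP (CellTiter-Glo, 30 min, room temperature) following 24 h compound exposure at 37 C. Cells: LYMP2-007 lymphoblastoid line, 2500 per well, in complete culture medium.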

[12] = Cell Viability - LYMP2-008 (AID 980); note: nearly all actives have a fitted effect of over 60% in size
Outline: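 Cytotoxicity determined from ATP-dependent luciferase luminescence (CellTiter-Glo) following 24 h compound exposure of human lymphoblastoid LYMP2-008 cells at 37 C. Concentration-response data fitted to the Hill equation to give AC50.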

[13] = Cell Viability - LYMP2-012 (AID 982);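 note: cellular ATP by luciferase luminescence where a drop means cytotoxicity; cells exposed to compound for one day before reading; nearly all actives have a fitted effect of over 55% in size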
[14] = Cell Viability - LYMP2-016 (AID 984); note: nearly all actives have a fitted effect of over 55% in size
Outline: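 Cells were seeded at 2500 per well and rested 5 hr before a 24 hr compound exposure at 37 C. Viability was then gauged as cellular ATP by luciferase luminescence, with AC50 values fitted to the Hill equation.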

[15] = Cell Viability - LYMP2-018 (AID 985); note: nearly all actives have a fitted effect of over 50% in size
Outline: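 Viability read as CellTiter-Glo luminescence (cellular ATP) after 24 hr compound exposure at 37 C of 2500 LYMP2-018 lymphoblastoid cells/well, pre-plated 5 hr. Hill-equation modelling gave AC50.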

[16] = Cell Viability - LYMP2-020 (AID 986)
Outline: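 Cytotoxicity in qHTS format: luminescent ATP readout from CellTiter-Glo after 24 h compound exposure at 37 C in complete medium. LYMP2-020 lymphoblastoid cells were seeded at 2500/well; concentration-response data fitted to the Hill equation for AC50.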

[17] = Cell Viability - LYMP2-022 (AID 987); note: nearly all actives have a fitted effect of over 55% in size
Outline: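 Cytotoxicity read as decreased cellular ATP (CellTiter-Glo luminescence, 30 min room temperature) after 24 hours compound exposure of 2500 lymphoblastoid LYMP2-022 cells/well at 37 C. Concentration-response data fitted with standard Hill equation for AC50.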

[18] = Cell Viability - LYMP2-024 (AID 988); note: nearly all actives have a fitted effect of over 60% in size
Outline: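 Cytotoxicity was taken as a decrease in ATP (CellTiter-Glo luminescence) after 24 hr compound exposure at 37 C of LYMP2-024 lymphoblastoid cells, 2500 cells/well. Concentration-response data were fitted to the Hill equation to give AC50.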

[19] = Cell Viability - LYMP2-026 (AID 989); note: nearly all actives have a fitted effect of over 50% in size
Outline: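 Cytotoxicity read as ATP-dependent luminescence (CellTiter-Glo, 30 min room temperature) after 24 h compound treatment at 37 C. LYMP2-026 lymphoblastoid line seeded at 2500 cells/well; AC50 derived by standard Hill equation.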

[20] = Cell Viability - LYMP1-002 - Assay at 40 hr (AID 994); note: nearly all actives have a fitted effect of over 60% in size
Outline: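 Cytotoxicity was read as loss of cellular ATP (CellTiter-Glo luminescence) after 40 hr compound exposure at 37 C of 2500 LYMP1-002 lymphoblastoid cells per well. Concentration-response data were fitted with the standard Hill equation to give AC50.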

Measured: Potency

Chain of Alpha-galactosidase A (Homo sapiens) (P06280 whole entry, looked up): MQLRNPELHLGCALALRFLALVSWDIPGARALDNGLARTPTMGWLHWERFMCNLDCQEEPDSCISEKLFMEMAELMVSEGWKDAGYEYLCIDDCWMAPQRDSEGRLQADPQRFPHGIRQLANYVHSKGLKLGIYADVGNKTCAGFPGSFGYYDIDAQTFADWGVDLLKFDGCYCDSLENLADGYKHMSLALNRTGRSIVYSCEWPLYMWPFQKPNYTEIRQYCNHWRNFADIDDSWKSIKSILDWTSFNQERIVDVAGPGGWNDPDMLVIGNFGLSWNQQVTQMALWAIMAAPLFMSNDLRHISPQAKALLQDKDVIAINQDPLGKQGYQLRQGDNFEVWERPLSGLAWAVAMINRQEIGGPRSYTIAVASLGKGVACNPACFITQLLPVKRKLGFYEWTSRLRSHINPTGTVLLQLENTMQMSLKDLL

Nc1nc2ccc(OC(F)(F)F)cc2s1
inactive: [1] | [2]

CC(C)(Sc1ccc(CCN(CCCCC2CCCCC2)C(=O)NC2CCCCC2)cc1)C(=O)O
inactive: [1] | [2]

Nc1nc2c(ncn2COCCO)c(=O)[nH]1
inactive: [1] | [2]

Cn1cnc([N+](=O)[O-])c1Sc1ncnc2nc[nH]c12
inactive: [3] | [4] | [6] | [1] | [7] | [2]
active: [5] 39.8 µM

NC(=O)c1cnccn1
inactive: all assays above

CCCCNc1cc(C(=O)O)cc(S(N)(=O)=O)c1Oc1ccccc1
inactive: [1] | [2]

CN1CCN(CCCN2c3ccccc3Sc3ccc(C(F)(F)F)cc32)CC1
inactive: [1] | [2]

N=c1nc(N2CCCCC2)cc(N)n1O
inactive: [1] | [2]

Cc1cn[nH]c1
inactive: [1] | [2]

C1COC(NC(C2CC2)C2CC2)=N1
inactive: [1] | [2]

Cc1[nH]c(=O)c(C#N)cc1-c1ccncc1
inactive: [1] | [2]

NNCCc1ccccc1
inactive: [1] | [2]

Clc1cccc(Cl)c1NC1=NCCN1
inactive: [1] | [2]

Cc1ccc(N(CC2=NCCN2)c2cccc(O)c2)cc1
inactive: [1] | [2]

Cc1oncc1C(=O)Nc1ccc(C(F)(F)F)cc1
inactive: [1] | [2]

O=NN(CCCl)C(=O)NCCCl
inactive: [1] | [2]

O=c1[nH]cnc2[nH]ncc12
not listed: [3]
inactive: all other assays above

NC(N)=NC(=O)c1nc(Cl)c(N)nc1N
not listed: [5] | [16]
inactive: all other assays above

Cc1[nH]c(=O)c(C#N)cc1-c1ccc2nccn2c1
inactive: [1] | [2]

CC(C)NCC(O)COc1ccc(COCCOC(C)C)cc1 (stereo not given)
inactive: [1] | [2]

OC(CN1CCC(Cc2ccc(F)cc2)CC1)c1ccc(Cl)cc1 (stereo not given)
inactive: [1] | [2]

C[C@]12CCC(=O)C=C1CC[C@@H]1[C@@H]2[C@@H](O)C[C@@]2(C)[C@H]1CC[C@]2(O)C(=O)CO
inactive: [1] | [2]

CC(=O)Oc1ccccc1C(=O)O
inactive: all assays above

O=c1n(CCCN2CCN(c3cccc(Cl)c3)CC2)nc2ccccn12
inactive: [1] | [2]

CNC[C@H](O)c1cccc(O)c1
inactive: [1] | [2]

CCOC(=O)N1CCC(=C2c3ccc(Cl)cc3CCc3cccnc32)CC1
inactive: [1] | [2]

N[C@@H]1CONC1=O
inactive: [1] | [2]

NCCc1ccc(O)c(O)c1
inactive: [1] | [2]

CCCC(CCC)C(=O)O
inactive: all assays above

NS(=O)(=O)c1cc2c(cc1Cl)NC=NS2(=O)=O
inactive: all assays above

Cc1cnc(NC(=O)C2=C(O)c3ccccc3S(=O)(=O)N2C)s1
inactive: [1] | [2]

Nc1ccc(S(=O)(=O)Nc2ccnn2-c2ccccc2)cc1
inactive: [1] | [2]

NC[C@H](O)c1ccc(O)c(O)c1
inactive: [1] | [2]

O=C1CCc2cc(OCCCCc3nnnn3C3CCCCC3)ccc2N1
inactive: [1] | [2]

CCOC(=O)C1=C[C@@]2(CC)CCCN3CCc4c(n1c1ccccc41)[C@H]32
inactive: [1] | [2]
